Data taken from PubChem BioAssay AID651597 (National Center for Advancing Translational Sciences (NCATS), 2012).
Among all 1,100 compounds or so, about 390 (35%) were called active. About 30% were inconclusive and are not listed. The list shows a part of the results. A number with no mark means an inactive call. The call rests on the fitted dose curve; in most records, active means well fitted inhibition curve with a large enough effect; inconclusive means small, poorly fitted or top-dose-only effect; inactive means flat fitted curve, though single readings scatter.
Further: nearly all actives have a fitted effect of over 65% in size.
On the % scale 0 is the no-effect control and ±100 the full control effect; potency means the concentration at half of the fitted maximal effect.

The compounds below were run against Luciferin 4-monooxygenase (Photinus pyralis) (UniProt P08659) (assay: qHTS of Nrf2 Activators: Hit Validation in Secondary FLuc Assay). Conditions: firefly luciferase inhibition counter-screen, luminescence; series mostly up to 57.5 µM; activity, negative = inhibition: at the top concentration.
Procedure, shortened: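 Purified firefly luciferase is tested for inhibition by compounds in the presence of its substrates, ATP and D-luciferin, each at Km. Inhibition marks likely false positives arising from reporter-enzyme stabilization.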
With `Cc1ccc(C)c(NC(=S)c2nc3ccccc3s2)c1` the Potency was 10.7 µM (active).
In the case of `N#C/C(=C(/O)c1ccco1)c1nc2ccccc2[nH]1`, the Potency is reported as 3.79 µM (active).
For `COc1ccccc1Cc1c(-c2ccco2)nc2c3ccccc3ccn12`, the Potency was 0.301 µM (active).
`Cc1ccc(C)c(-c2nnc(NC(=O)c3ccc([N+](=O)[O-])o3)o2)c1` was tested, and the “activity, negative = inhibition” value was -24.8%.
`O=[N+]([O-])c1cccc(C=NN=Cc2ccccc2O)c1` was tested, and the Potency was 0.601 µM (active).
In the case of `O=C(CCCc1ccccc1)Nc1cccc([N+](=O)[O-])c1`, the Potency is reported as 7.57 µM (active).
For `C=CCSc1nccc(-c2cc(Cl)sc2Cl)n1`, the “activity, negative = inhibition” value was -29.5%.
With `COc1ccc(Cl)cc1NC(=O)CSc1c2c(nc3ccccc13)CCC2` the “activity, negative = inhibition” value was 1.24%.
In the case of `COc1ccc([C@H]2Cc3cccc(O)c3C(=O)O2)cc1O`, the “activity, negative = inhibition” value is reported as 0.428%.
`S=C(NNc1ccc2ccccc2c1)NC1CCCCC1` was tested, and the Potency was 6.75 µM (active).
`COn1c(=O)c(-c2cccc(Br)c2)[n+]([O-])c2ccccc21` was tested, and the “activity, negative = inhibition” value was 1.19%.
For `COC(=O)[C@@]1(Sc2ccc(C)cc2)CC(=O)N(C(=O)/C=C/c2ccccc2)[C@@H]1c1ccccc1`, the “activity, negative = inhibition” value was -4.35%.
With `CCOC(=O)c1cnc(-c2ccccc2)nc1-c1ccccc1` the “activity, negative = inhibition” value was -24.4%.
With `Cc1ccc([N+](=O)[O-])cc1NC(=O)c1ccccc1` the “activity, negative = inhibition” value was 5.55%.
`O=C(Nc1cccc([N+](=O)[O-])c1)Nc1cccs1` was tested, and the Potency was 10.7 µM (active).
For `Cc1cc(C)c(C#N)c(OCC(=O)c2ccccc2)n1`, the “activity, negative = inhibition” value was 4.68%.
In the case of `O=C(COCc1cc(-c2cccs2)on1)Nc1cc(Cl)ccc1O`, the “activity, negative = inhibition” value is reported as -0.806%.
`O=C(Nc1cc(Br)ccc1O)c1cnn2c(C(F)F)cc(C3CC3)nc12` was tested, and the “activity, negative = inhibition” value was -21.9%.
For `Clc1cc(-c2ccccc2)nc(-c2ccccc2)n1`, the “activity, negative = inhibition” value was 1.58%.
With `Cc1cc(N2CCOCC2)n2nc(-c3cccc(F)c3)cc2n1` the “activity, negative = inhibition” value was -21.8%.
With `Cc1ccc(Cl)c2sc(NC(=O)C3CC3)nc12` the “activity, negative = inhibition” value was 2.02%.
In the case of `N#Cc1cccn1-c1nccc(-c2cccs2)n1`, the Potency is reported as 12 µM (active).
In the case of `O=C1N/C(=N\N=C\c2ccco2)SC1Cc1ccc(F)cc1` (stereo unspecified), the “activity, negative = inhibition” value is reported as -17.3%.
`O=C(/C=C/c1ccccc1Cl)Nc1nc(-c2cccs2)ns1` was tested, and the Potency was 1.69 µM (active).
`Cc1ccc(Sc2cnn(-c3ccccc3)c(=O)c2Cl)cc1` was tested, and the “activity, negative = inhibition” value was 0.573%.
`COc1ncccc1-c1cc2nc(NCCNC(C)=O)n(C)c(=O)c2s1` was tested, and the Potency was 15.1 µM (active).
`Nc1c(C(=O)Nc2ccccc2Br)sc2nc(-c3cccs3)ccc12` was tested, and the Potency was 8.49 µM (active).
With `COc1cccc(C2=CC(c3cccs3)n3nnnc3N2)c1` (stereo unspecified) the “activity, negative = inhibition” value was -29.4%.
With `COc1ccccc1CNC(=O)COC(=O)c1cc(-c2ccco2)nc2ccccc12` the Potency was 5.36 µM (active).
In the case of `COC(=O)c1sccc1NC(=O)c1ccc(Br)s1`, the “activity, negative = inhibition” value is reported as -17.3%.
For `O=C(Cn1cnc2ccccc21)N/N=C/C(Br)=C/c1ccccc1`, the “activity, negative = inhibition” value was -29.9%.
`Cc1[nH]c2ccccc2c1N=Nc1ccccc1F` was tested, and the Potency was 19 µM (active).
For `Cn1nc(C(=O)Nc2c(-c3ccccc3)nc3sccn23)c2ccccc2c1=O`, the “activity, negative = inhibition” value was -28.2%.
For `CCOc1cc2ccccc2cc1C(=O)Nc1ccccn1`, the Potency was 5.36 µM (active).
With `COc1cc(Cl)cc(/C=C/c2ccc3cccc(O)c3n2)c1OC` the Potency was 9.53 µM (active).
For `COC(=O)c1ccccc1NC(=O)c1cccs1`, the “activity, negative = inhibition” value was -1.86%.
`COC(=O)[C@@H]1Cc2c([nH]c3ccccc23)C(C)(C)N1C(=O)CCl` was tested, and the “activity, negative = inhibition” value was 3.08%.
With `O=C(Nc1ccc(F)cc1)c1nsc(Cl)c1Cl` the Potency was 1.69 µM (active).
`Cc1ccc2c(N)c(C(=O)c3ccccc3)sc2n1` was tested, and the Potency was 9.53 µM (active).
`Cc1ccc2ccc(C3C(=O)c4ccccc4C3=O)nc2c1` was tested, and the Potency was 0.269 µM (active).
For `Cn1c(/C(C#N)=C(\O)c2cc(Cl)sc2Cl)nc2ccccc21`, the “activity, negative = inhibition” value was -24.2%.
In the case of `Clc1ccc2c(NCc3ccccn3)ncnc2c1`, the “activity, negative = inhibition” value is reported as -0.91%.
For `CCCCC1C(=O)N(c2ccccc2)N(c2ccc(O)cc2)C1=O` (stereo unspecified), the Potency was 10.7 µM (active).
In the case of `O=C(/C=C/c1ccccc1)Nc1ncn[nH]1`, the Potency is reported as 10.7 µM (active).
For `O=C(Nc1c(O)c2ccccc2[nH]c1=O)c1ccco1`, the “activity, negative = inhibition” value was -21.5%.
With `Cc1[nH]c2ccccc2c1N=Nc1ccccc1C(=O)O` the Potency was 8.49 µM (active).
In the case of `COc1ccc(-c2cc3ccccc3oc2=O)cc1NC(=O)c1ccc([N+](=O)[O-])o1`, the “activity, negative = inhibition” value is reported as -25.2%.
`O=C(O)c1ccc(-n2ncc(Cl)c(Cl)c2=O)cc1` was tested, and the “activity, negative = inhibition” value was 4.91%.
For `CSc1nc(Oc2ccc3ccccc3c2)c2sccc2n1`, the “activity, negative = inhibition” value was -2.81%.
For `CN1CCN(S(=O)(=O)c2ccc(Sc3nnnn3-c3ccccc3)c([N+](=O)[O-])c2)CC1`, the “activity, negative = inhibition” value was -15.7%.
`Nc1c(C(=O)c2ccc(Br)s2)oc2ccccc12` was tested, and the Potency was 2.69 µM (active).
`CC1CN(C(=O)/C=C/c2ccc([N+](=O)[O-])s2)CC(C)O1` (stereo unspecified) was tested, and the “activity, negative = inhibition” value was 4.93%.
With `N/C(=N\OC(=O)c1cccc2ccccc12)c1cccnc1` the “activity, negative = inhibition” value was 4.57%.
With `Cc1nc(NC(=O)c2ccc(Br)o2)ccc1Br` the Potency was 9.53 µM (active).
For `S=c1[nH]nc(-c2ccco2)n1/N=C/C(Cl)=C/c1ccccc1`, the Potency was 13.5 µM (active).
In the case of `CCCc1cc(C(N)=O)c(NC(=O)c2ccco2)s1`, the Potency is reported as 3.01 µM (active).
